PubChem BioAssay AID1159580 (chemical genetic matrix, 2015)
Screen size: about 5,500 compounds; about 2,000 (36%) were called active. Inconclusive results (about 18%) are left out. Cut-off read from the data, not from the text of the source: active = normalized growth mostly below about 0.91 (no sharp cut-off); inconclusive = no clear call, values can overlap the other calls; inactive = mostly above about 0.92. The list shows a part of the results.

Test: chemical genetic growth profiling, strain panel (AID 1159580);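 note: tested at 20 µM; growth read once vehicle control cultures reached saturation at 30 °C; 1 = growth at the plate median or of vehicle wells; lower values mean less growth of the strain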
Settings: S. cerevisiae deletion strains, growth OD

Measured: normalized growth

CC(=O)c1ccc(Cl)c(NS(=O)(=O)c2cc(Cl)c(Cl)cc2Cl)c1
active: locus YBR160W, strain CDC28, hits give low values 0.886 | locus YDL028C, strain MPS1, hits give low values 0.89 | locus YDR226W, strain ADK1, hits give low values 0.897 | locus YFL009W, strain cdc4, hits give low values 0.881 | locus YHR030C, strain SLT2, hits give low values 0.317 | locus YLR113W, strain HOG1, hits give low values 0.648 | locus YNL222W, strain SSU72, hits give low values 0.884 | locus YPL256C, strain CLN2, hits give low values 0.664 | locus YPR111W, strain DBF20, hits give low values 0.858
inactive: locus YAR019C, strain CDC15, hits give low values 0.906 | locus YBL105C, strain PKC1, hits give low values 0.925 | locus YBR135W, strain CKS1, hits give low values 0.91 | locus YBR136W, strain MEC1, hits give low values 0.914 | locus YDL017W, strain CDC7, hits give low values 0.925 | locus YDL101C, strain DUN1, hits give low values 0.95 | locus YDL108W, strain KIN28, hits give low values 0.905 | locus YDL132W, strain cdc53, hits give low values 0.9 | locus YDL214C, strain PRR2, hits give low values 0.868 | locus YDR052C, strain DBF4, hits give low values 0.933 | locus YDR054C, strain cdc34, hits give low values 0.909 | locus YDR477W, strain SNF1, hits give low values 0.799 | locus YER123W, strain YCK3, hits give low values 0.794 | locus YER133W, strain GLC7, hits give low values 0.875 | locus YFL029C, strain CAK1, hits give low values 0.898 | locus YFR003C, strain YPI1, hits give low values 0.917 | locus YFR019W, strain FAB1, hits give low values 0.881 | locus YFR028C, strain CDC14, hits give low values 0.895 | locus YGR040W, strain KSS1, hits give low values 0.805 | locus YGR052W, strain FMP48, hits give low values 0.781 | locus YGR092W, strain DBF2, hits give low values 0.631 | locus YHR079C, strain IRE1, hits give low values 0.697 | locus YHR082C, strain KSP1, hits give low values 0.735 | locus YHR205W, strain SCH9, hits give low values 0.801 | locus YIL147C, strain SLN1, hits give low values 0.904 | locus YJL095W, strain BCK1, hits give low values 0.636 | locus YJL128C, strain PBS2, hits give low values 0.835 | locus YJL157C, strain FAR1, hits give low values 0.877 | locus YJR016C, strain ILV3, hits give low values 0.921 | locus YJR066W, strain TOR1 (second series), hits give low values 0.811 | locus YJR066W, strain TOR1, hits give low values 0.719 | locus YKL048C, strain ELM1, hits give low values 0.843 | locus YKL067W, strain YNK1, hits give low values 0.864 | locus YKL101W, strain HSL1, hits give low values 0.814 | locus YKL193C, strain SDS22, hits give low values 0.906 | locus YKL203C, strain TOR2, hits give low values 0.905 | locus YLR133W, strain CKI1, hits give low values 0.865 | locus YLR403W, strain SFP1, hits give low values 0.826 | locus YML070W, strain DAK1, hits give low values 0.811 | locus YMR001C, strain CDC5, hits give low values 0.899 | locus YMR205C, strain PFK2 (second series), hits give low values 0.905 | locus YMR277W, strain FCP1, hits give low values 0.885 | locus YNL006W, strain LST8, hits give low values 0.925 | locus YNL020C, strain ARK1, hits give low values 0.829 | locus YNL161W, strain CBK1, hits give low values 0.921 | locus YNL183C, strain NPR1, hits give low values 0.819 | locus YNL207W, strain RIO2, hits give low values 0.906 | locus YNL307C, strain MCK1 (second series), hits give low values 0.786 | locus YOL078W, strain AVO1, hits give low values 0.9 | locus YOL136C, strain PFK27, hits give low values 0.789 | locus YOR061W, strain CKA2, hits give low values 0.744 | locus YOR119C, strain RIO1, hits give low values 0.832 | locus YOR231W, strain MKK1, hits give low values 0.704 | locus YOR329C, strain SCD5, hits give low values 0.923 | locus YPL031C, strain PHO85, hits give low values 0.788 | locus YPL153C, strain RAD53, hits give low values 0.768 | locus YPL204W, strain HRR25, hits give low values 0.763 | locus YPL209C, strain IPL1, hits give low values 0.916 | locus YPR025C, strain CCL1, hits give low values 0.912 | locus YPR106W, strain ISR1, hits give low values 0.904 | strain NNK1, hits give low values 0.894 | strain TSCII, hits give low values 0.898
